Screening results deposited in PubChem BioAssay by National Center for Advancing Translational Sciences (NCATS).
Hits are enriched below; roughly 2.3% of the tested compounds scored in any of these assays.
PTHR1 agonist – PTHR1 (human) receptor agonism. Potency, µM (series often up to 115 µM), most hits filed as activators. Q03431. HEK293 GP2 PTHR1 cells, GloSensor cAMP luminescence, 1 h. actives 0.075% (n = 410,000); further: nearly all actives have a fitted effect of over 55% in size
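HEK-293-derived GP2 cells expressing PTHR1 and a GloSensor cAMP reporter, 3,000/well, plated overnight, given luciferin plus IBMX (each 0.5 mM as added) for 1 h at 37 °C, then compound for 1 h at 37 °C. Luminescence was read after 15 min at room temperature.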
ALOX12 inh – blocks human arachidonate 12S-lipoxygenase | P18054 | purified 12hLO, xylenol orange hydroperoxide absorbance | Potency, µM (titrated, usually from 108 µM), hits mostly inhibitors | actives 1.1% (n = 580,000) | AID 1671190
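Purified human 12hLO at 150 nM in 25 mM Hepes, 0.01% Triton X-100, pH 7.0, preincubated 15 min at room temperature with compound. Reaction started with 40 uM arachidonic acid, 30 min at room temperature. Hydroperoxide measured by Fe-xylenol orange, 573/405 nm absorbance ratio.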
GLP1R ag – agonists of human GLP-1 receptor; Potency, µM (titrated, usually from 45.6 µM), most hits filed as activators; actives 0.007% (n = 380,000); AID 624172; HEK293 GLP-1R CRE-luciferase, luminescence, 4-6 h; cells express a hypersensitive GLP-1R form; P43220
GLS inhibitor – blocks human kidney-isoform glutaminase activity; actives 0.21% (n = 410,000); GLS enzymatic activity, qHTS titration; Potency, µM (titrated, usually from 45.5 µM), most hits filed as inhibitors; O94925
Target sequence (O94925 whole entry, looked up, canonical isoform): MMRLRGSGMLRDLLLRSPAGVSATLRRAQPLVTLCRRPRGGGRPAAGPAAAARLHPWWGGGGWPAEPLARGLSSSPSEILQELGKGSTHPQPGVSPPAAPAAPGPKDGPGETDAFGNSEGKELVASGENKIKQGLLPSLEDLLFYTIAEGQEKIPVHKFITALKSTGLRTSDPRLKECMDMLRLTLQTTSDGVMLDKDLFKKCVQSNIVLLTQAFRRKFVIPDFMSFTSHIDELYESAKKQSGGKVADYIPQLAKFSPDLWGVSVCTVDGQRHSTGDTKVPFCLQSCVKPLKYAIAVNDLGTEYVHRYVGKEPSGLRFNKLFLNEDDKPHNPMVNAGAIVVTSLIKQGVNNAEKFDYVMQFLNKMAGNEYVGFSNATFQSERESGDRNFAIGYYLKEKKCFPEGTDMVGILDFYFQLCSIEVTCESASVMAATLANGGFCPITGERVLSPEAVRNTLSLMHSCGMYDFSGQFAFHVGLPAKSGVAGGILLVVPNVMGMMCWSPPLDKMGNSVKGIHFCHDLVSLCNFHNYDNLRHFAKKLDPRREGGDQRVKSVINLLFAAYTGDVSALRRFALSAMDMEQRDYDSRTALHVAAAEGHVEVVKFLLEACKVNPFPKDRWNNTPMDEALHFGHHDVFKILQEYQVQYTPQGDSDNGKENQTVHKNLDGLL
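Two-point fluorescence kinetic (t0, 30 min RT) for hKGA; glutamate detected via glutamate oxidase–HRP–Amplex Red. Substrate: 1 mM L-glutamine solution; buffer 45 mM KH2PO4, pH 8.2.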
GLP-1R inv ag – acts as inverse agonist at human GLP-1 receptor; P43220; HEK293 GLP-1R CRE-luciferase, luminescence, 24 h; GLP-1R form is constitutively active; Potency, µM (doses to about 38.3 µM), hits mostly inhibitors; actives 1.6% (n = 410,000); AID 624417; further: nearly all actives have a fitted effect of over 55% in size
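Constitutively active GLP-1R drives a cAMP-responsive luciferase in stably transfected HEK293 cells; test compounds are added after overnight (12 h) attachment and left 24 hr, and signal loss in luminescence marks inhibition.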
GRP78 ERSR act – inducers of ER stress response in human glioma cells | AID 602332 | actives 0.02% (n = 420,000) | Potency, µM, usual class: activators | U87-MG GRP78 promoter luciferase reporter, 16 h; further: series mostly up to about 76 µM; nearly all actives have a fitted effect of over 35% in size
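Stably transfected U87-MG human glioma cells carrying a GRP78-based luminescent sensor were seeded at 1000 cells/well, pin-dosed with compounds and incubated 16 h. Luciferase reagent was then added, and end-point luminescence was read after 10 min at room temperature.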
Numbers stand for hits. The call rests on the fitted dose curve; in most records, active means well fitted curve in the direction sought with a large enough effect; inconclusive means small, poorly fitted or top-dose-only effect, or another doubt; inactive means no such curve, though single readings can be large; an effect the other way counts as inactive or inconclusive.

What do the screens show for `Cc1ccc(-n2c(Cc3ccccc3)nnc2SCc2nc(-c3cccs3)no2)cc1`?
PTHR1 agonist: inactive; ALOX12 inh: inactive; GLS inhibitor: inactive; GLP-1R inv ag: 10µM; GRP78 ERSR act: inactive

How did Cc1ccc(-c2nc(P(=O)(c3ccccc3)c3ccccc3)c(N3CCOCC3)o2)cc1 do in these assays?
PTHR1 agonist: inactive; ALOX12 inh: inactive; GLP1R ag: inactive; GLS inhibitor: inactive; GLP-1R inv ag: 10µM; GRP78 ERSR act: inactive

How did CCCCN(CC)C(=O)c1cccc2c(C)c(C)[nH]c12 do in these assays?
ALOX12 inh: inactive

What do the screens show for `COc1ccc(S(=O)(=O)N2CCCc3ccccc32)cc1[N+](=O)[O-]`?
PTHR1 agonist: inactive; ALOX12 inh: inactive; GLP1R ag: inactive; GLS inhibitor: inactive; GLP-1R inv ag: 11.2µM; GRP78 ERSR act: inactive

How did CCc1cc(C(=O)Nc2ccc(OC)nc2)sc1C do in these assays?
PTHR1 agonist: inactive; ALOX12 inh: inconclusive; GLP1R ag: inactive; GLS inhibitor: inactive; GLP-1R inv ag: inconclusive; GRP78 ERSR act: inactive

What do the screens show for `COc1ccc2ccccc2c1/C=N/N1C(=O)CSC1=S`?
PTHR1 agonist: inactive; ALOX12 inh: inactive; GLP1R ag: inactive; GLS inhibitor: inconclusive; GLP-1R inv ag: inactive; GRP78 ERSR act: inactive

How did Cc1nc(CCNC(=O)N(C)Cc2ccc3c(c2)OCO3)cs1 do in these assays?
ALOX12 inh: inactive

What do the screens show for `COc1cc(/C=N/N2C(=O)CSC2=S)cc(Br)c1O`?
PTHR1 agonist: inactive; ALOX12 inh: inconclusive; GLP1R ag: inactive; GLS inhibitor: inconclusive; GLP-1R inv ag: inactive; GRP78 ERSR act: inactive

How did OCC1(Cc2ccc(Cl)cc2)CCN(Cc2ccc(Oc3ncccn3)cc2)CC1 do in these assays?
PTHR1 agonist: inactive; ALOX12 inh: inactive; GLP1R ag: inactive; GLS inhibitor: inactive; GLP-1R inv ag: 10µM; GRP78 ERSR act: inactive

How did O=C1CSC(=S)N1N=Cc1c(O)ccc2ccccc12 do in these assays?
PTHR1 agonist: inactive; ALOX12 inh: 11µM; GLP1R ag: inactive; GLS inhibitor: inactive; GLP-1R inv ag: inactive; GRP78 ERSR act: inactive

How did Cc1ccc(S(=O)(=O)Oc2ccccc2-c2ccccc2)cc1 do in these assays?
PTHR1 agonist: inactive; ALOX12 inh: inactive; GLP1R ag: inactive; GLS inhibitor: inactive; GLP-1R inv ag: 2.51µM; GRP78 ERSR act: inactive

Results for CCc1cccc(NC(=S)N(CCOC)C(C)c2ccco2)c1 (stereo unspecified) ?
PTHR1 agonist: inactive; ALOX12 inh: inactive; GLP1R ag: inactive; GLS inhibitor: inactive; GLP-1R inv ag: inconclusive; GRP78 ERSR act: inactive

What do the screens show for `Cc1ccc(C)c(/C=C/C(=O)c2ccccc(=O)c2O)c1`?
PTHR1 agonist: inactive; ALOX12 inh: 20µM; GLP1R ag: inactive; GLS inhibitor: inactive; GLP-1R inv ag: inconclusive; GRP78 ERSR act: inactive

How did COc1cccc(CNCCc2c[nH]c3ccccc23)c1OCc1ccccc1 do in these assays?
PTHR1 agonist: inactive; ALOX12 inh: inconclusive; GLP1R ag: inactive; GLS inhibitor: inactive; GLP-1R inv ag: inconclusive; GRP78 ERSR act: inactive

How did CC1(c2ccccc2)N(Cc2ccccc2)C(=O)OC12CCN(c1cccnc1)CC2 (stereo unspecified) do in these assays?
ALOX12 inh: inactive

Results for CN1CCc2nc(SCC(=O)Nc3ccc(Cl)cc3)c(C#N)cc2C1 ?
PTHR1 agonist: inactive; ALOX12 inh: 5.6µM; GLP1R ag: inactive; GLS inhibitor: inactive; GLP-1R inv ag: inactive; GRP78 ERSR act: inactive

Results for CCN(CC)/C(Sc1ccccc1)=C(/C(Cl)=C(Cl)Cl)[N+](=O)[O-] ?
PTHR1 agonist: inactive; ALOX12 inh: 7.9µM; GLP1R ag: inactive; GLS inhibitor: inactive; GLP-1R inv ag: inactive; GRP78 ERSR act: inactive

How did Cn1cc(C(C(=O)O)N2CCN(C=O)CC2)c2cc(C(=O)O)ccc21 (stereo unspecified) do in these assays?
ALOX12 inh: inactive

Results for COC(=O)C1=C(C)N(Cc2ccccc2)C(=S)N[C@H]1c1ccc(Br)cc1 ?
PTHR1 agonist: inactive; ALOX12 inh: 45µM; GLP1R ag: inactive; GLS inhibitor: inactive; GLP-1R inv ag: inconclusive; GRP78 ERSR act: inactive
